From PubChem BioAssay AID651899 (Broad Institute, 2012) come the findings set out here.

The experiment in a line: HEK293 cell viability loss – plate reader, cherry-pick, cytotoxicity control, dose response (AID 651899).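 Further: cells exposed to compound for 48 hours.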

Entries with a potency or affinity are not part of this list. Active and inactive are the calls of the source. How the calls were made is not given here.

In the case of `O=C(C1CCOCC1)N1CC[C@@H]2[C@H]1c1cc(Br)ccc1N[C@@H]2CO`, the call was inactive.

In the case of `COc1ccc(Cc2c(-c3ccc(OC)c(OC)c3)nc3c(C)cc(Br)cn23)c(C)c1`, the outcome was inactive.

For the molecule `O=C(Nc1ccc(F)cc1)NC1CCN(Cc2nnnn2Cc2ccco2)CC1`, the outcome was inactive.

For `CCNC(=O)[C@@H]1[C@@H](CO)[C@@H]2Cn3c(ccc(-c4cccnc4)c3=O)[C@@H]2N1Cc1ccc2c(c1)OCO2`, the molecule was classed as inactive.

On to `CCOC(=O)C1CCN(C(=O)Nc2ccc3snnc3c2)CC1`, for which the molecule was called inactive.

Take `CC1(C)CC(=O)C=C(c2ccc3ncccc3c2)C1`: the call was inactive.

Turning to `COCCNC(=O)C[C@H]1CC[C@@H]2[C@H](COc3ccc(NC(=O)Nc4cccc(F)c4)cc3C(=O)N2C)O1`, the call was inactive.

On to `CS(=O)(=O)N1[C@H](C(=O)NCc2ccncc2)[C@@H](CO)[C@@H]2Cn3c(ccc(C4=CCCCC4)c3=O)[C@@H]21`, for which the call was inactive.

Regarding `Cc1cccc(-n2c(SCC(=O)N(C)C3CCS(=O)(=O)C3)nc3ccccc3c2=O)c1C` (stereo not given), the call was inactive.

Consider `CC(=O)c1c(C)[nH]c(C(=O)Nc2cccnc2)c1C`, for which the molecule was called inactive.

On to `COc1cc(C(=O)N2Cc3cc4ccccc4nc3C2C)cc(OC)c1OC` (stereo not given), for which the molecule was classed as inactive.

In the case of `O=C(C1CCCN(S(=O)(=O)c2cccnc2)C1)N1CCn2c1nc1ccccc12` (stereo not given), the result was inactive.

With `CCCOC(=O)c1cccc(NC(=O)c2cccnc2)c1`, the outcome was inactive.

For the molecule `COC(=O)C1=C(C)Nc2sc(C(N)=O)c(N)c2C1c1ccncc1` (stereo not given), the molecule was classed as inactive.

`CCNC(=O)[C@H]1[C@H](CO)[C@H]2Cn3c(ccc(-c4cccc(F)c4)c3=O)[C@H]2N1C(=O)Cc1cccnc1`: the molecule was classed as inactive.
